Most compounds without a hit are left out; they make up all but 8% or so of the library.
RORg inh: inhibitors of mouse ROR gamma transcriptional activity | P51450 | Potency, µM (top dose mostly 53.6 µM), most hits filed as inhibitors | Drosophila S2 Gal4-RORgamma UAS-luciferase reporter, 20 h | AID 2551 | actives 5.4% (n = 310,000); note: nearly all actives have a fitted effect of over 60% in size
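Schneider cells (Drosophila), stable Gal4 DBD–ROR gamma + UAS-luc; 1 hr cmpd preincubation; Cu2+ induction 700 uM final; 20 hr ambient; luminescence.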
Coupling enz: counter-screen for Giardia aldolase inhibitors: coupling enzyme system; coupling enzyme system counterscreen, AmpLite Red fluorescence; actives 0.67% (n = 290,000); activity change, negative = inhibition, % at 58.2 µM, hits read low; in the data active = activity change below about -30%
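Compounds tested against the coupling enzymes alone at 57.5 uM final; readout was AmpLite Red fluorescence (525/598 nm) after 20 min at RT.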
ELG1 repair inh: blocks ELG1-dependent DNA repair in HEK293T cells; HEK293T ELG1-luciferase reporter, luminescence, 16 h; DNA damage induced by 5-fluorouridine; Potency, µM (highest dose often 46.1 µM), usual class: inhibitors; actives 2.3% (n = 330,000); AID 504467; note: nearly all actives have a fitted effect of over 55% in size
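In this reporter screen, reduction of luminescence relative to DMSO vehicle indicated activity. Compounds and 5-fluorouridine were added together to 2,000 cells per well, incubated for 16 hr at 37 °C, then developed with ONE-Glo.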
VP16 counter: Gal4-VP16 reporter inhibition counter-screen. actives 3.5% (n = 310,000). Drosophila S2 Gal4-VP16 UAS-luciferase, luminescence, 20 h. Potency, µM (doses to about 53.6 µM), actives largely listed as inhibitors;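 note: Gal4-VP16 expression switched on by copper sulfate through the metallothionein promoter; nearly all actives have a fitted effect of over 50% in size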
TSHR antagonist: antagonists of human thyroid stimulating hormone receptor; TSHR-expressing cells, TSH-stimulated cAMP HTRF, 2 h; active compounds read low; AID 504810; P16473; actives 0.2% (n = 330,000); activity change, negative = inhibition, % at 11.5 µM;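 active = activity change below a set negative limit, meaning inhibition stronger than a set level, cut at about -70% in these data; inconclusive = activity change between two set negative limits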
Target sequence (P16473 whole entry, looked up): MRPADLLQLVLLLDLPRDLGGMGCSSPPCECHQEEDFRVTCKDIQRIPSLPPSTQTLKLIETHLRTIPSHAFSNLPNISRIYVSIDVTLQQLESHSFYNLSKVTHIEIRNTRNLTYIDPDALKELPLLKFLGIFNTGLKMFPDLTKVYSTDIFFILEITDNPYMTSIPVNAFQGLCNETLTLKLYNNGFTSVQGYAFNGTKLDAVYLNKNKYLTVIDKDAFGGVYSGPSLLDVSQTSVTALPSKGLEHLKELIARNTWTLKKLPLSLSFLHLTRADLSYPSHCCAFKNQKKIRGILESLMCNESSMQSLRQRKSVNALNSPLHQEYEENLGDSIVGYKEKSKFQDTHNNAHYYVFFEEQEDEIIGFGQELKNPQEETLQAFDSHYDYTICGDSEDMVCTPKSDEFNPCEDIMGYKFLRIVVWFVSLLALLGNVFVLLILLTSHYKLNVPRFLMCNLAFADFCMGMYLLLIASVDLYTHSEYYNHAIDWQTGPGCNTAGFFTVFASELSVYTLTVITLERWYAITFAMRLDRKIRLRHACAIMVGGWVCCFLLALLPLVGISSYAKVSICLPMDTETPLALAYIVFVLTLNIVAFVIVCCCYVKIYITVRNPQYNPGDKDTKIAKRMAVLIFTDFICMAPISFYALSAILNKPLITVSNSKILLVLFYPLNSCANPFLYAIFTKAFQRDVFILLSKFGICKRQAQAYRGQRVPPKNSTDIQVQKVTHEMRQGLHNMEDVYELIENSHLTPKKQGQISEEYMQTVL
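Freshly harvested TSHR cells receive pin-tooled compound, then EC80 TSH at 4nM final. After 2 hours at 37 deg C, antibody in lysis buffer and cAMP-d2 are added; 30 minutes at ambient temperature precede the HTRF read.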
A number is an active result; - = inactive; ? = inconclusive; . = no result shown; [ ] = dose if it differs, or a comment. Unless noted, calls come from the whole dose curve; as a rule, active = well fitted curve in the direction sought with a large enough effect; inconclusive = small, poorly fitted or top-dose-only effect, or another doubt; inactive = no such curve, though single readings can be large; an effect the other way counts as inactive or inconclusive.

SMILES	RORg inh	Coupling enz	ELG1 repair inh	VP16 counter	TSHR antagonist
Cc1[nH]c2ccc(C(=O)OCC(=O)Nc3cccc(S(N)(=O)=O)c3)cc2c1C	.	.	?	.	-
COc1c(O)cc2c(c1O)[C@@H]1O[C@@H](CO)[C@@H](O)[C@@H](O)[C@@H]1OC2=O	-[2.98 µM]	-	.	-	.
CC1=NN(c2ccc(C(=O)OC(C)C)cc2)C(=O)/C1=C\C=C\c1ccco1	14µM	-	-	?	-
COc1ccc(C(=O)N/C(=C\c2ccco2)C(=O)NCc2ccco2)cc1	-	.	-	-	-
CCCc1nc2ccccc2c(C(=O)OCC(=O)Nc2cccc(S(=O)(=O)N3CCOCC3)c2)c1CC	?	-	25.9µM	-	.
CC(=O)C1(O)Cc2c(O)c3c(c(O)c2C(OC2CC(N)C(O)C(C)O2)C1)C(=O)c1c(O)cccc1C3=O (stereo unspecified)	11µM	.	.	?	.
O=C(O)c1ccc(NC(=S)NC(=O)c2ccc(-c3ccccc3)cc2)cc1	-	-	?	-	-
O=[N+]([O-])c1cccc(/C=C/c2ccc3cccc(O)c3n2)c1	3.2µM	-	?	4.5µM	-
S=C(NCCc1ccccc1)NCC(c1ccco1)N1CCCCC1 (stereo unspecified)	10µM	-	-	?	-
CCn1c(SCC(=O)c2ccccc2)nc2sc3c(c2c1=O)CCN(C)C3	-	-	?	-	-
COc1ccccc1/C=C/C(=O)NC(=S)N(C)C1CCCCC1	?	-	-	3.2µM	-
COc1cc(OC)cc(C(=O)NNC(=S)NCc2ccco2)c1	-	-	-	-	-
CCOc1ccc(N=NC2C(=O)N(C(N)=S)N=C2C)cc1 (stereo unspecified)	0.32µM	-	?	0.35µM	-
C[C@H](CO)N1C[C@H](C)[C@@H](CN(C)S(=O)(=O)c2cccs2)Oc2c(NC(=O)NC3CCCCC3)cccc2C1=O	.	.	-	.	-
CN(C(=O)CSc1nnnn1C)C1(C#N)CCCCC1	.	.	-	.	-
Cc1cc2c(N)cccc2nn1	13µM	-37	-	-	-
O=C(COc1cccc(NC(=O)c2cccc([N+](=O)[O-])c2)c1)c1ccc(Br)cc1	-	-	9.2µM	-	-
CCCCn1nc(C(=O)Nc2cc(C(F)(F)F)ccc2N2CCOCC2)ccc1=O	.	.	?	.	-
S=c1[nH]nc(-c2ccc3ccccc3n2)n1-c1ccc(Cl)cc1	1.12µM	-	-	1.41µM	-
COc1ccc(-c2cc(C(F)(F)F)nc(-n3ccnc3C)n2)cc1	11.2µM	-	25.9µM	?	-
COc1ccc(C2=NS(=O)(=O)N(C)C(C(=O)NCc3ccc(F)cc3)=C2)cc1OC	-	-	?	-	-
Cc1cc(-c2ccccc2)nc(N(C)NC(=O)c2c(F)cccc2F)c1S(C)(=O)=O	-	-	18µM	-	-
CCN(CC(=O)NC1CCS(=O)(=O)C1)S(=O)(=O)c1ccc(Cl)c(C(F)(F)F)c1 (stereo unspecified)	.	.	-	.	-
CCC(C)NC(=S)NNC(=O)c1ccc(C(C)(C)C)cc1 (stereo unspecified)	10µM	-	-	8.9µM	-
Cc1cccc(NC2=C(NC(=O)c3ccccc3)C(=O)c3ccccc3C2=O)c1	?	-41	?	?	-
SMILES	RORg inh	Coupling enz	ELG1 repair inh	VP16 counter	TSHR antagonist
CCn1c(SC(C)C)nnc1-c1cc(-c2ccccc2)sc1N	6.3µM	-	?	7.1µM	-
Cc1c(C(c2ccc(C(=O)O)cc2)c2c(C)n(C)n(-c3ccccc3)c2=O)c(=O)n(-c2ccccc2)n1C	-	-	-	-	-
O=C(COC(=O)c1c2c(nc3ccccc13)/C(=C/c1cccc([N+](=O)[O-])c1)CCC2)NC1CCS(=O)(=O)C1 (stereo unspecified)	-	-	7.3µM	-	-
Cn1/c(=N/N=C/c2ccccn2)sc2ccccc21	10µM	-	?	?	-
Cn1cc(C(=O)N2CCCC(Nc3ccc(F)cc3)C2)c2ccccc21 (stereo unspecified)	-	.	?	-	-
O=C(Nc1sc2c(c1C(=O)O)CCC2)c1ccccc1	?	-	?	-	-
O=C(N/N=C/c1sc(N2CCOCC2)nc1-c1ccccc1)c1ccc(O)cc1	-	-	?	-	-
O=C1C2CCCCC2C(=O)N1c1ccc(S(=O)(=O)Nc2ncccn2)cc1 (stereo unspecified)	-	.	-	-	-
CCOc1cccc(N2CCN(CCNC(=O)Nc3ccc(C)cc3)CC2)c1C	-	-	?	-	-
CCN1C(=O)C2(C(C#N)=C(N)Oc3c2c(C)nn3-c2ccccc2)c2ccccc21 (stereo unspecified)	?	-45	-	?	-
CC(=O)N1CCN(c2ccc(NC(=O)c3cc4ccccc4o3)cc2)CC1	?	-	?	-	-
COC(=O)N/N=C/c1cc([N+](=O)[O-])cc(Br)c1O	11µM	-	-	?	-
COc1ccc(OC2C=CC(C#Cc3ccc(Br)cc3)OC2CO)c(C(C)(C)C)c1 (stereo unspecified)	-[10 µM]	-	.	-[10 µM]	.
C[C@@H]1OC2C3=C(C(=O)[C@H]4O[C@@H]4[C@H]3O)[C@@H]1[C@H]1[C@H](C)OC=C3[C@H](O)[C@H]4O[C@H]4/C(=N\OCc4ccccc4)[C@@]321	-[10 µM]	-	.	-[10 µM]	.
COc1ccc(C(=O)NC(=S)NCc2ccc(-c3nc4ccccc4o3)cc2)cc1OC	1.26µM	-	-	2.51µM	-
Cc1cc(NC(=O)c2ccc(Cn3nc(C)c(Br)c3C)o2)no1	-	-	-	-	-
Cc1ccc(NC(=S)N2C3CCCC2CC(NC(=O)C2CC2)C3)cc1C (stereo unspecified)	-	-	-	-	-
S=C(Nc1cc(Cl)cc(Cl)c1)N1CCN(c2ccccn2)CC1	11µM	.	-	-	-
Cc1ccc(NC(=O)c2ccc(Nc3c([N+](=O)[O-])cc([N+](=O)[O-])cc3[N+](=O)[O-])cc2)cc1	?	-	7.3µM	1.3µM	-
O=C1C=C(N(CCO)Cc2ccccc2)c2ccccc2C1=O	7.08µM	-74.8	8.2µM	?	-
Cc1ccc(C(=O)NC(=S)N(C)C2CCCCC2)cc1Br	0.22µM	.	-	0.5µM	-
S=c1[nH]nc(COc2ccccc2)n1/N=C/c1ccccc1Cl	6.3µM	-	-	13µM	-
Cc1ccccc1NC(=O)c1cc2c(C)nc3ccccc3c2o1	-	-	?	-	-
C=CCOc1ccc(C(=O)/C=C2/C(=O)Nc3ccccc32)cc1	?	-	-	-	-
COc1ccc(CNC(=O)c2ccc(Cn3nc(C)c([N+](=O)[O-])c3C)o2)cc1	5.62µM	-	?	5.01µM	-
SMILES	RORg inh	Coupling enz	ELG1 repair inh	VP16 counter	TSHR antagonist
COc1ccccc1Nc1nc(-c2sc(N)nc2C)cs1	?	-	?	-	-
COC(=O)c1c(C)[nH]c(C(=O)/C=C/c2ccccc2)c1C	1.4µM	-	?	7.1µM	-
CCn1c(-c2ccccc2)c[nH]c1=S	1.12µM	-	-	8.91µM	-
COc1ccccc1CN(Cc1cc2cc(C)ccc2[nH]c1=O)Cc1nnnn1Cc1ccco1	?	-	?	-	-
Cc1cccc(NC(=S)Nc2ccccn2)c1	0.5µM	-	?	6.3µM	-
O=C(Cn1cnc2c(cnn2-c2ccccc2)c1=O)N1CCCc2ccccc21	-	-	21µM	-	-
COC(=O)c1ccc2c(c1)C(=O)/C(=C/c1ccc(O)cc1)O2	0.224µM	-	?	1.58µM	-
COc1cnc(-c2ccccn2)nc1Oc1ccc(Cl)cc1	3.55µM	-	?	8.91µM	-
COc1cccc2cc(C(C)N(CCCN3CCOCC3)C(=S)Nc3ccc(C)cc3)oc12 (stereo unspecified)	-	-	-	-[10 µM]	-
N#Cc1nc(Nc2ccccc2)nc(NC2CCCC2)n1	.	-	.	-	.
